Experimental data: PubChem BioAssay
Activity calls are given as the source filed them.

How the values were obtained:
[1] = binders of probe aFSTL3 on microarray, primary screen, stem cell growth factor project, biochemical, small-molecule microarray, fluorescence 635/667 (AID 1064); details: higher = more signal;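 also: measures binding of the biotinylated anti-FSTL3 antibody to printed compounds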
[2] = binders from COS7 lysate, DM2A8 probe, primary screen, torsin A project, cell lysate, small-molecule microarray, fluorescence 635/667 (AID 1065); details: higher = more signal, COS7 lysate expressing mutant human TOR1A
[3] = binders of probe aFGF2 on microarray, primary screen, stem cell growth factor project, biochemical, small-molecule microarray, fluorescence 635/667 (AID 1067); details: higher = more signal;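 also: measures binding of biotinylated aFGF2 protein to printed compounds on slides; z-score merges feature fluorescence and signal-to-noise across triplicate slides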
[4] = binders of probe aFGF10 on microarray, primary screen, stem cell growth factor project, biochemical, small-molecule microarray, fluorescence 635/667 (AID 1071); details: higher = more signal;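 also: score merges 667 nm spot intensity and signal to noise from triplicate slides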
[5] = target: Neurogenic locus notch homolog protein 2 (Homo sapiens) (UniProt Q04721); test: Notch2 binders on small-molecule microarrays, primary screen, biochemical, small-molecule microarray, 635 nm fluorescence, stem cell growth factors (AID 1073); details: Notch2 binding, higher = more signal
[6] = target: Pro-neuregulin-1, membrane-bound isoform (Homo sapiens) (UniProt Q02297); test: NRG1 binders on small-molecule microarrays, primary screen, psychiatric disease protein project, biochemical, small-molecule microarray, fluorescence 635/667 (AID 1075); details: NRG1 binding, 635 nm fluorescence, higher = more signal;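 also: score combines 667 nm spot fluorescence with signal to noise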
Chain of Pro-neuregulin-1, membrane-bound isoform (Homo sapiens) (Q02297 whole entry, looked up, the tested form may be a part, canonical isoform): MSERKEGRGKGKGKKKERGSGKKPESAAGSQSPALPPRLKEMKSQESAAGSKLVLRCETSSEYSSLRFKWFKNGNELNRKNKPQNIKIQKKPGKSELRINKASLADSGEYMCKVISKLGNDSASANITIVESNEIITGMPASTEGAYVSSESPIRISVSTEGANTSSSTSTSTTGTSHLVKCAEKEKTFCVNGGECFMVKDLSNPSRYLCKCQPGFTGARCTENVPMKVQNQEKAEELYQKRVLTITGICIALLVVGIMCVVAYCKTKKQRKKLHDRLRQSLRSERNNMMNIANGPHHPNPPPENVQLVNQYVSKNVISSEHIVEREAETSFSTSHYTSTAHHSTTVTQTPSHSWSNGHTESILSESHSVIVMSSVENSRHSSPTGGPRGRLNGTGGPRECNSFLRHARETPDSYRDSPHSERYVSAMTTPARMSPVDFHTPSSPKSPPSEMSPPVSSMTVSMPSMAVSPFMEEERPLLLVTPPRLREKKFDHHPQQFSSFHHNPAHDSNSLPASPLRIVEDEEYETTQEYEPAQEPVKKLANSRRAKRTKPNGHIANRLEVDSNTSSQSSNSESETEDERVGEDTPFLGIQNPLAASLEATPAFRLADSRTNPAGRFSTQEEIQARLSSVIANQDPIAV

[7] = test system: Neuregulin-1 EGF-like domain; test: binders of neuregulin-1 EGF-like domain, primary screen, biochemical, small-molecule microarray, 635 nm fluorescence (AID 1081); details: small-molecule microarray binding, higher = more signal;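 also: binding of the protein to compounds printed on small-molecule microarray slides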
[8] = FRG1 promoter luciferase signal modulators, primary screen, FRG1 inhibition for FSHD, cell-based, C2C12 myotubes, firefly/Renilla luciferase, luminescence (AID 1084); details: higher = more signal, called active from +8 up or from −8 down
[9] = binders of probe aFST on microarray, primary screen, stem cell growth factor project, biochemical, small-molecule microarray, fluorescence 635/667 (AID 1086); details: higher = more signal;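 also: score merges 667 nm fluorescence with signal-to-noise of each printed compound spot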
[10] = binders of probe aHhip on microarray, primary screen, stem cell growth factor project, biochemical, small-molecule microarray, fluorescence 635/667 (AID 1087); details: higher = more signal;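 also: score merges spot fluorescence at 667nm with spot signal to noise ratio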
[11] = test system: PRMT1 (protein arginine N-methyltransferase 1); test: PRMT1 binders on small-molecule microarrays, primary screen, biochemical, small-molecule microarray, 635 nm fluorescence (AID 1088); details: small-molecule microarray binding, higher = more signal;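 also: binding of Prmt1 protein to compounds spotted on small-molecule microarray slides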
[12] = yeast growth modulation, basal conditions, primary screen, YJM789 clinical isolate, OD600, 24 h (AID 1089);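 also: growth of clinical yeast isolate S. cerevisiae YJM 789 seeded 1000 cells per well; test concentration not given here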; details: S. cerevisiae YJM789 growth, higher = more signal, called active from +8 up or from −8 down
[13] = fission yeast growth modulation, primary screen, strain 972, OD600, 24 h, no modulator (AID 1090);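 also: basal condition with compound alone and no growth modifier present; test concentration not given here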; details: S. pombe 972 growth, higher = more signal, called active from +8 up or from −8 down
[14] = S. cerevisiae growth modulation with rapamycin, primary screen, strain BY4716, OD600, 96 h (AID 1091); details: higher = more signal, called active from +8 up or from −8 down; also: test concentration not given here
[15] = target: Torsin-1A-interacting protein 2 (Homo sapiens) (UniProt Q8NFQ8); test: LULL1 binders on small-molecule microarray, primary screen, cell lysate, human LULL1 lysate, 635/667 nm fluorescence (AID 1092); details: hLULL1 lysate binding, 635 nm fluorescence, higher = more signal;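 also: probe is lysate of COS7 cells overexpressing human LULL1; score merges per-feature 667 nm fluorescence with signal-to-noise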
Chain of Torsin-1A-interacting protein 2 (Homo sapiens) (Q8NFQ8 whole entry, looked up): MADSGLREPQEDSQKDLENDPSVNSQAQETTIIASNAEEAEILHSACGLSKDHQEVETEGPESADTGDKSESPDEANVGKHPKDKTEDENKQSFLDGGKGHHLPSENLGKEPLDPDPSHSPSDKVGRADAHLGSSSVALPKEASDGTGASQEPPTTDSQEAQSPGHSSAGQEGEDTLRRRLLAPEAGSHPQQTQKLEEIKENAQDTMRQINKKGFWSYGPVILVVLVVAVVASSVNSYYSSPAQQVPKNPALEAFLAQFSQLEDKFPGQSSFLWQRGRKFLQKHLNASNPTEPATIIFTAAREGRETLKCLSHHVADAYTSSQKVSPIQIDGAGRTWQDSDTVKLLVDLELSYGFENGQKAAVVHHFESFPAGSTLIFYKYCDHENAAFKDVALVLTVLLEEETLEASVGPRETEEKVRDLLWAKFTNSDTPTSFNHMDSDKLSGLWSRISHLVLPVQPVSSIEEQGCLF

[16] = E. coli growth modulation, two-sided OD650, primary screen, E. coli filamentation project, strain DRC41, 24 h (AID 1093); details: OD650, 24 h, higher = more signal, called active from +8 up or from −8 down;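 also: MC1000 strain lacking acrAB efflux and sulA so SOS filamentation is blocked; test concentration not given here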
[17] = small-molecule microarray binders of probe aLefty2, primary screen, biochemical, biotinylated probe, 635/667 nm fluorescence (AID 1094); details: higher = more signal;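 also: score merges spot fluorescence near 667 nm with spot signal-to-noise ratio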
[18] = test system: Noggin (protein binding on small-molecule microarray); test: Noggin binders on small-molecule microarray, primary screen, biochemical, 635/667 nm fluorescence (AID 1095); details: 635 nm fluorescence, higher = more signal;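 also: score merges 667 nm feature fluorescence with signal to noise over triplicate slides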
[19] = target: Neurogenic locus notch homolog protein 3 (Homo sapiens) (UniProt Q9UM47); test: NOTCH3 binders on small-molecule microarray, primary screen, biochemical, 635/667 nm fluorescence (AID 1096); details: NOTCH3 binding, 635 nm fluorescence, higher = more signal
Chain of Neurogenic locus notch homolog protein 3 (Homo sapiens) (Q9UM47 whole entry, looked up): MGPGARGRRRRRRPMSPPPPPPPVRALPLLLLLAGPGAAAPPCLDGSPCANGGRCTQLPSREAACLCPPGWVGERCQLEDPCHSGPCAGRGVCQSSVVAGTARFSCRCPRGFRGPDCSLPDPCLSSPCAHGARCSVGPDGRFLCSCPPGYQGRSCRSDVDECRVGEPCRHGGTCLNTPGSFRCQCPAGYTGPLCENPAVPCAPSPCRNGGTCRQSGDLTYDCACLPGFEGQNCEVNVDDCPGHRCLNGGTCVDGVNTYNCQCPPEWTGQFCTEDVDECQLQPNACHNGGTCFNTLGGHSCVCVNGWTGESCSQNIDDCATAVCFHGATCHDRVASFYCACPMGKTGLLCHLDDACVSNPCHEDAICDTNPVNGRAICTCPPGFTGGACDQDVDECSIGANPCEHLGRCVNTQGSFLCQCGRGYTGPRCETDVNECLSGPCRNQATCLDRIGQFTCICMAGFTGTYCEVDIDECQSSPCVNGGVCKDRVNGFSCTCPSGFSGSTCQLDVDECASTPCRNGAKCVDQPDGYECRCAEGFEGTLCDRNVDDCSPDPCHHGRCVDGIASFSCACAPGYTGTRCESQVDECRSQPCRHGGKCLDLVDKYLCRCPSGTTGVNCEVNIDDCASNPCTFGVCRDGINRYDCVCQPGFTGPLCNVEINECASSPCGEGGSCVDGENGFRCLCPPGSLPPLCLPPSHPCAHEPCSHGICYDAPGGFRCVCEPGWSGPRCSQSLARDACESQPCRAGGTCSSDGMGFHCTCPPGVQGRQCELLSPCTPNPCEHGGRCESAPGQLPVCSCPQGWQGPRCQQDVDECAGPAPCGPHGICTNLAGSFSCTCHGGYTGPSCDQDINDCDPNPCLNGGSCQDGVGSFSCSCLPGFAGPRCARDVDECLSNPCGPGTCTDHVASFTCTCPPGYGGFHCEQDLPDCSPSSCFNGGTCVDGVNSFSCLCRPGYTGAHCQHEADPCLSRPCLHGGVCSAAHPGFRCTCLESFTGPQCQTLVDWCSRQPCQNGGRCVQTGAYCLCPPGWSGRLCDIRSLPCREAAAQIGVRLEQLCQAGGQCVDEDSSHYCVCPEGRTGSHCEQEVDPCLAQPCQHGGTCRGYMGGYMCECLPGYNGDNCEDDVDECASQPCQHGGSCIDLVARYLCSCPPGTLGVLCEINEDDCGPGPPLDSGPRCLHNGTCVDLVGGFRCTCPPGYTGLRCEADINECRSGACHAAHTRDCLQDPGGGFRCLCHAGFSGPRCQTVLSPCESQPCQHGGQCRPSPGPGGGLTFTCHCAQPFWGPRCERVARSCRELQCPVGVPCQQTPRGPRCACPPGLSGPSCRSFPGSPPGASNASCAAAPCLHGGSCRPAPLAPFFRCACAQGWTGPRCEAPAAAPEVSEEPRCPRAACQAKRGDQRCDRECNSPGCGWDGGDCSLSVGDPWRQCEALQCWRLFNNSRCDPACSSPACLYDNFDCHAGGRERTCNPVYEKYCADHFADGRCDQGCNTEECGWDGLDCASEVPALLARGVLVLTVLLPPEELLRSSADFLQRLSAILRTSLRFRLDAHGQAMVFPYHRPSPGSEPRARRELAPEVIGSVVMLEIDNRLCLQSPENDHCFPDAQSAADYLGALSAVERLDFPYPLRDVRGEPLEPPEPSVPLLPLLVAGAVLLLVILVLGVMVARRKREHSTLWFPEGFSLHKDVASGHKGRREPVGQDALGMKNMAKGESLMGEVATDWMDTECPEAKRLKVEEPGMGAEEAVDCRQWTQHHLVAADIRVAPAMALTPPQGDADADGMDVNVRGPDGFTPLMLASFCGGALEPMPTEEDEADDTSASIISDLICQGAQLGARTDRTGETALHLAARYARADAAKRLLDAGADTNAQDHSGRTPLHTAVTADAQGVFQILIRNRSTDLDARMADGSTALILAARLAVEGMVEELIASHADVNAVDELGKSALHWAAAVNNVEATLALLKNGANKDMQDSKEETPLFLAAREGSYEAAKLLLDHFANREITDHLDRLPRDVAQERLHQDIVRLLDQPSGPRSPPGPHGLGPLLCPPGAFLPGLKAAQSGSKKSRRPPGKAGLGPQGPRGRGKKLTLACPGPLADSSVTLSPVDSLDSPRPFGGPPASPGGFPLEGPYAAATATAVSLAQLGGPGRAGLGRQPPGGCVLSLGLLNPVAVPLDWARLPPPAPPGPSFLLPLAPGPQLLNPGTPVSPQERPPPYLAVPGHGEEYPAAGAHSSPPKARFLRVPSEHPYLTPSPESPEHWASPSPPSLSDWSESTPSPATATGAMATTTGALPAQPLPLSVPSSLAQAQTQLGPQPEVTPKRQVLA

[20] = small-molecule microarray binders of probe aEGFR, primary screen, biochemical, biotinylated probe, 635/667 nm fluorescence (AID 1097); details: higher = more signal;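 also: probe is a biotinylated anti-EGFR antibody binding compounds printed on slides; score combines fluorescence near 667 nm and signal to noise of each spot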

SMILES	composite z-score [1]	composite z-score [2]	composite z-score [3]	composite z-score [4]	composite z-score [5]	composite z-score [6]	composite z-score [7]	z-score [8]	composite z-score [9]	composite z-score [10]	composite z-score [11]	z-score [12]	z-score [13]	z-score [14]	composite z-score [15]	z-score [16]	composite z-score [17]	composite z-score [18]	composite z-score [19]	composite z-score [20]
C[C@@H](c1ccccc1)N1C(=O)[C@H]2[C@H]3[C@H](O)[C@H](O)CC(=NOCc4ccccc4)[C@@H]3CC[C@H]2C1=O	1.67	-0.0647	-0.0203	0.0018	-0.578	-0.258	-0.521	0.717 (inactive)	0.401	-0.0672	-0.246	0.855 (inactive)	-0.293 (inactive)	0.512 (inactive)	0.379	-0.125 (inactive)	0.408	-0.29	-0.551	-0.203
O=C1[C@H]2[C@H]3[C@H](O)[C@H](O)CC(=NOC[C@@H](O)COCc4ccco4)[C@@H]3CC[C@H]2C(=O)N1c1cccc(Oc2ccccc2)c1	-0.424	-0.78	-0.172	-0.177	-1.08	-0.628	-0.554	-0.0105 (inactive)	-0.465	-0.179	-0.76	0.321 (inactive)	-0.512 (inactive)	-0.86 (inactive)	-0.75	0.0129 (inactive)	0.0474	0.0054	-0.487	-0.156
CCCNC(=O)OC[C@H]1O[C@H](CCON=C2C[C@@H](O)[C@@H](O)[C@@H]3[C@@H]4C(=O)N(CC)C(=O)[C@@H]4CC[C@@H]23)C=C[C@@H]1Oc1ccc(OC)cc1	-0.465	0.142	-0.0165	0.64	0.705	0.628	0.898	0.36 (inactive)	0.46	-0.0645	1.07	-0.284 (inactive)	-0.0922 (inactive)	-0.768 (inactive)	1.04	0.536 (inactive)	-0.0932	0.64	1.05	-0.0605
COC(=O)[C@@H]1CC[C@H](C)[C@@H](c2ccc(Br)cc2)N1C[C@H](O)CN=[N+]=[N-]	-0.0566	0.143	-0.0925	0.171	-0.0324	0.374	-0.0594	0.348 (inactive)	-0.193	0.478	-0.164	-0.209 (inactive)	-4.62 (inactive)	-2.03 (inactive)	0.512	0.449 (inactive)	-0.181	-0.133	-0.0269	-0.139
CC(=O)OC[C@H]1O[C@H](CCON=C(C)CCN2CCCc3nc(C)c(C)cc32)C=C[C@@H]1OC(C)=O	-0.293	0.704	-0.0454	0.72	1.19	0.237	1.1	0.523 (inactive)	0.522	0.0722	1.54	0.569 (inactive)	0.339 (inactive)	0.61 (inactive)	1.31	1.08 (inactive)	0.118	0.754	1.04	0.577
O=C1CCCC=C1C(O)COCc1ccccc1 (stereo not given)	-0.356	0.217	-0.214	0.225	-0.263	-0.179	0.332	0.91 (inactive)	-0.302	-0.194	-0.544	0.249 (inactive)	-0.233 (inactive)	0.456 (inactive)	-0.395	0.202 (inactive)	-0.212	0.022	-0.256	-0.142
Cc1ccc(C(C)C)n1C(=O)OC(C)(C)C	-0.504	0.166	-0.0621	0.357	0.404	-0.199	0.477	-1.08 (inactive)	-0.3	0.0749	0.0565	-0.923 (inactive)	-0.817 (inactive)	-0.665 (inactive)	0.345	-0.315 (inactive)	-0.138	0.535	0.915	-0.0549
C[C@H]1CC[C@@H](C(=O)O)N[C@@H]1c1ccc(C#Cc2ccccc2)cc1	-0.214	0.0872	0.0166	0.505	1.32	0.736	1.24	3.31 (inactive)	0.316	0.176	1.52	-26.4 (active)	-21.1 (active)	-3.15 (inactive)	1.78	0.161 (inactive)	-0.0615	0.875	1.09	0.0651
C=CC[C@@H]1C=C[C@H](ON=C(C)CCN2CCCc3nc(C)c(C)cc32)[C@@H](CO)O1	0.886	1.26	0.208	0.435	0.945	-0.387	0.83	1.67 (inactive)	1.48	1.31	1.4	-0.367 (inactive)	0.323 (inactive)	-0.184 (inactive)	0.644	1.05 (inactive)	0.475	1.09	0.946	0.142
CCOC(=O)[C@H](Cc1ccccc1)NC(=O)CCC1CC(OC(=O)NCCc2ccc(F)cc2)CC2(CCCC(COC(=O)NCCOc3ccccc3)O2)O1 (stereo not given in full)	-0.493	1.34	-0.129	0.813	1.17	0.843	1.03	-0.997 (inactive)	0.564	0.162	1.53	-0.0952 (inactive)	0.549 (inactive)	0.0763 (inactive)	2.18	0.384 (inactive)	-0.0907	0.492	1.07	0.0009
